Screening data (PubChem)
HCV inh – blocks hepatitis C virus; Potency, µM (titrated, usually from 41.8 µM), for inactives: top-dose activity change, negative = inhibition, usual class: inhibitors; Huh7.5.1 HCVcc-Cre infection, luciferase reporter, 44 h; actives 3.4% (n = 340,000); AID 651820; also: potency is read from the fitted curve at half-maximal effect; % is scaled to controls: 0 for no effect and ±100 for the full control effect
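Compounds are dispensed onto cells plated 4 h earlier at 1,000 per well, with HCVcc-Cre virus (about 0.5 moi) added next. Following 44 h of culture, luminescent signal is measured for 15 sec after 15 min with substrate at room temperature.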
CHX counter – counter-screen for Shiga toxin inhibitors: cycloheximide protein synthesis inhibition; actives 12% (n = 300,000); AID 2314; cell reporter, cycloheximide protein synthesis inhibition counterscreen; max response, %; in the data active = max response mostly above about 13%, no sharp cut-off; inactive = mostly below about 14%; also: read at 38.3 µM for the half of the compounds with a filed dose; 0% is about no effect
AMA1 RON2 block – inhibitors of Plasmodium falciparum AMA1-RON2 interaction | AlphaScreen AMA1-biotinylated RON2 peptide binding | Potency, µM (doses to about 58.2 µM), inactives show top-dose activity change, negative = inhibition, actives largely listed as inhibitors | actives 0.2% (n = 360,000) | AID 720542;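 also: potency is read from the fitted curve at half-maximal effect; 0% = vehicle wells and -100% = peptide control; nearly all actives have a fitted effect of over 45% in size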
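AMA1 (3D7) with his tag at 25 nM final met compounds first, then biotinylated RON2 peptide at 25 nM; detection used donor plus acceptor beads, 10 µg/mL apiece, read by AlphaScreen after 30 min at room temperature.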
Shiga inhibitor – blocks Shiga toxin action in Vero cells; inhibition, % at 38.7 µM; actives 9.2% (n = 290,000); AID 2315; Vero cells, Shiga toxin protein synthesis inhibition reporter; in the data active = inhibition mostly above about 28%, no sharp cut-off; inactive = mostly below about 43%; also: 0% is about no effect
Pf growth 96h – P. falciparum growth inhibition at 96 hours; actives 6.9% (n = 320,000); P. falciparum luciferase reporter growth, 96 h; Potency, µM (highest dose often 28.7 µM), for inactives: top-dose activity change, negative = inhibition, most hits filed as inhibitors; AID 504834; also: potency is read from the fitted curve at half-maximal effect; % is scaled to controls: 0 for no effect and ±100 for the full control effect
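Delayed-death screen, second-generation endpoint: infected erythrocytes, 2% hematocrit, 0.05% parasitemia final; 96 hours at 37 C, 5% CO2; luciferase detection reagent; luminescence decrease equals reduced growth.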
Pf growth 48h – P. falciparum growth inhibition at 48 hours (one generation); actives 5.9% (n = 310,000); Potency, µM (titrated, usually from 28.7 µM), inactives show at the highest dose activity change, negative = inhibition, usual class: inhibitors; AID 504832; P. falciparum luciferase growth in erythrocytes, 48 h; also: potency is read from the fitted curve at half-maximal effect; % is scaled to controls: 0 for no effect and ±100 for the full control effect
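Erythrocytes infected with P. falciparum carrying an integrated firefly luciferase reporter (2% hematocrit, 0.1% parasitemia final) were exposed to compounds in RPMI 1640 with 0.5% Albumax at 37 C, 5% CO2. Growth inhibition was scored as reduced luminescence.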
* marks the source's active call; other numbers are inactive results; [ ] = dose if it differs, or a comment. A selection: hits, their analogues and other compounds. The true share with any hit is near 21%. Unless noted, calls follow the shape of the dose curve; as a rule, active = well fitted curve in the direction sought with a large enough effect; inconclusive = small, poorly fitted or top-dose-only effect, or another doubt; inactive = no such curve, though single readings can be large; an effect the other way counts as inactive or inconclusive.

How did COc1ccccc1-c1nnc(-c2ccc(N3CCOCC3)cc2)o1 do in these assays?
HCV inh: -24%; CHX counter: 35*; AMA1 RON2 block: 4%; Shiga inhibitor: 62*; Pf growth 96h: 1.7µM*; Pf growth 48h: inconclusive

What do the screens show for `CCCc1[nH]nc2c1C1(CCN(C(=O)OCc3ccccc3)CC1)C(C#N)=C(N)O2`?
HCV inh: 11%; CHX counter: 10; AMA1 RON2 block: 7%; Shiga inhibitor: -6; Pf growth 96h: 28%; Pf growth 48h: inconclusive

How did O=C(Cn1c2ccccc2c(=O)c2ccccc21)N/N=C/c1cc([N+](=O)[O-])ccc1N1CCCCCC1 do in these assays?
HCV inh: 2.5µM*; CHX counter: -5; AMA1 RON2 block: 26%; Shiga inhibitor: -13; Pf growth 96h: 23%; Pf growth 48h: 9%

How did CCn1cc(CN2CCC(n3nccc3NC(=O)CCOc3ccccc3)CC2)cn1 do in these assays?
HCV inh: 0%; CHX counter: 0; AMA1 RON2 block: -3%; Shiga inhibitor: -17; Pf growth 96h: inconclusive; Pf growth 48h: 3%

Results for O=C(NCc1cccnc1)NC1(C(F)(F)F)Oc2ccc(Cl)cc2O1 (centres undefined) ?
HCV inh: 10µM*; CHX counter: -3; AMA1 RON2 block: 39%; Shiga inhibitor: 11; Pf growth 96h: inconclusive; Pf growth 48h: inconclusive

How did CCOc1nc(-c2ccccc2)ccc1-c1noc(-c2ccncc2)n1 do in these assays?
HCV inh: -16%; CHX counter: 2; AMA1 RON2 block: -2%; Shiga inhibitor: 9; Pf growth 96h: 23%; Pf growth 48h: -13%

Results for O=C(NCC(O)c1nc2ccccc2[nH]1)c1cc2ccccc2[nH]1 (centres undefined) ?
AMA1 RON2 block: 30%

Results for COc1cc(OC)c(NC2c3ccccc3C(=O)N2c2cc(C)ccn2)cc1Cl (centres undefined) ?
HCV inh: 3%; CHX counter: -1; AMA1 RON2 block: -13%; Shiga inhibitor: -4; Pf growth 96h: 12µM*; Pf growth 48h: -12%

What do the screens show for `CCOC(=O)c1cc2c(c(-c3ccccc3)n1)[C@@H](CCO)N(S(=O)(=O)C(C)(C)C)C2`?
HCV inh: -7%; AMA1 RON2 block: -11%

How did O=C(Nc1cccc(S(=O)(=O)N2CCCCCC2)c1)c1ccc2ccccc2n1 do in these assays?
HCV inh: inconclusive; CHX counter: 22*; AMA1 RON2 block: -22%; Shiga inhibitor: 3; Pf growth 96h: inconclusive; Pf growth 48h: inconclusive

How did Cc1ccccc1/C=N/NC(=O)c1cccnc1 do in these assays?
HCV inh: 5%; CHX counter: 9.1*; AMA1 RON2 block: 25%; Shiga inhibitor: 23; Pf growth 96h: -27%; Pf growth 48h: 33%

How did O=C(/C(=C/O)N=Nc1ccc(Cl)cc1)c1ccncc1 do in these assays?
HCV inh: inconclusive; CHX counter: 2; AMA1 RON2 block: -30%; Shiga inhibitor: -3; Pf growth 96h: inconclusive; Pf growth 48h: inconclusive

Results for Cc1cc(C(=O)COC(=O)c2ccc(Br)o2)c(C)n1Cc1ccco1 ?
CHX counter: 52*; Shiga inhibitor: 97*; Pf growth 96h: 48%; Pf growth 48h: 72%

What do the screens show for `Clc1ccc(-c2n[nH]c3c2CCCC3)cc1`?
HCV inh: 10µM*; CHX counter: 25; AMA1 RON2 block: 13%; Shiga inhibitor: 77; Pf growth 96h: 38%; Pf growth 48h: -9%

How did CCc1cc2c(=O)c(-c3nc4ccccc4n3C)coc2c(CN2CCOCC2)c1O do in these assays?
HCV inh: -19%; CHX counter: -1; AMA1 RON2 block: 11%; Shiga inhibitor: -8; Pf growth 48h: -9%

Results for CC(=O)Nc1ccc(S(=O)(=O)NCCC(=O)NCc2ccco2)cc1 ?
AMA1 RON2 block: -3%

Results for O=C(COC(=O)Cc1cn2ccsc2n1)Nc1nc2ccccc2s1 ?
HCV inh: -5%; CHX counter: 16; AMA1 RON2 block: -8%; Shiga inhibitor: 20; Pf growth 96h: inconclusive; Pf growth 48h: 12%

How did O=C(c1cc(-c2ccc3c(c2)OCO3)on1)N1CCN(c2ccc(F)cc2)CC1 do in these assays?
HCV inh: -9%; CHX counter: 9; AMA1 RON2 block: 3%; Shiga inhibitor: 8; Pf growth 96h: -1%; Pf growth 48h: 6%

Results for O=C(Oc1coc(CSc2ncccn2)cc1=O)c1ccccc1[N+](=O)[O-] ?
HCV inh: 8%; CHX counter: 21; AMA1 RON2 block: 1%; Shiga inhibitor: -9; Pf growth 96h: -37%; Pf growth 48h: 20%

What do the screens show for `Cc1cccc(C(=O)Nc2cccc(OC(=O)c3cccc(C)c3)c2)c1`?
HCV inh: -26%; CHX counter: 34*; AMA1 RON2 block: 9%; Shiga inhibitor: 87; Pf growth 96h: 43%; Pf growth 48h: 112%

How did O=C(O)c1ccc(/C=N/Nc2nc3ccccc3[nH]2)cc1 do in these assays?
HCV inh: 5%; CHX counter: 16*; AMA1 RON2 block: 15%; Shiga inhibitor: 24; Pf growth 96h: 15%; Pf growth 48h: 38%

How did COc1ccc(NS(=O)(=O)c2ccc(NC(=O)c3cnn4c(C(F)F)cc(-c5ccc(C)cc5)nc34)cc2)cc1 do in these assays?
CHX counter: -3; Shiga inhibitor: -15; Pf growth 96h: 0.83µM*; Pf growth 48h: inconclusive

How did CCCC(C(=O)Nc1cccc(S(=O)(=O)N2CCCC2)c1)c1ccccc1 (centres undefined) do in these assays?
HCV inh: inconclusive; AMA1 RON2 block: -4%; Pf growth 96h: 10µM*; Pf growth 48h: inconclusive

What do the screens show for `COc1ccc(-n2ccnc2SCC(=O)c2c(N)n(C3CC3)c(=O)[nH]c2=O)cc1`?
AMA1 RON2 block: -6%

How did Cc1ccc(C)c(NC(=O)CN(C)C(=O)c2ccc3[nH]c4c(c3c2)CC(C)CC4)c1 (centres undefined) do in these assays?
HCV inh: -25%; AMA1 RON2 block: -14%; Pf growth 96h: inconclusive; Pf growth 48h: inconclusive

Results for CC(OC(=O)c1ccccc1Nc1ccc(SC(F)F)cc1)C(N)=O (centres undefined) ?
HCV inh: inconclusive; CHX counter: -1; AMA1 RON2 block: 0%; Shiga inhibitor: -5; Pf growth 96h: 42%; Pf growth 48h: -12%

How did O=c1c(Cl)c(NCCO)cnn1-c1cccc(Cl)c1 do in these assays?
HCV inh: -13%; CHX counter: 23*; AMA1 RON2 block: 3%; Shiga inhibitor: 51*; Pf growth 96h: 62%; Pf growth 48h: 39%
